Consider 15 molecules from PubChem BioAssay (NCATS).

Experiment [1] addresses Lysosomal acid glucosylceramidase (Homo sapiens) (UniProt P04062). Put plainly: Glucocerebrosidase-p2 (AID 348; in the data active = potency below about 10 µM; also: potency is read from the fitted curve at half-maximal effect). The conditions noted are these: purified GBA, blue fluorogenic substrate, 40 min. The procedure, abridged:
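Normal human glucocerebrosidase (0.2 nM) with blue fluorogenic substrate (80 uM final) in citrate/phosphate pH 5.9 with 10mM sodium taurocholate, 0.01% tween-20; 40 min RT, NaOH/glycine stop; fluorescence Ex 365/Em 440; AC50 from a titration from 0.6 nM upwards.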

Experiment [2] is described as follows: AP1 Signaling Pathway (AID 357). Also: % is scaled to controls: 0 for no effect and ±100 for the full control effect. The following applies: ME-180 AP-1-bla reporter, EGF-induced, beta-lactamase ratio, 5 h; at 7.69 µM (top of the series) unless noted. The procedure, abridged:
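AP-1-bla ME-180 cells with beta-lactamase reporter under AP-1 response element, stimulated with EC50 EGF; compounds titrated, 5 hours at 37 degrees Celsius. CCF4 read at 460/530 nm ratio; positive and negative modulators judged by AC50.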

Experiment [3] can be described thus: NFAT Signaling Pathway (AID 444).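 Also: carbachol stimulus at about its EC50 of 1 µM final; % is scaled to controls: 0 for no effect and ±100 for the full control effect.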 The conditions noted are these: Jurkat NFAT-bla M1, carbachol, beta-lactamase ratio, 5 h; at 7.69 µM (top of the series) unless noted. The procedure, abridged:
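Jurkat cells carrying an NFAT-driven β-lactamase reporter and co-transfected muscarinic M1 receptor were treated with compound plus carbachol (1 uM final, an EC50 level) for 5 h at 37 °C. CCF4 loading followed for 1 h at RT; 460/530 nm ratio gave %activity.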

Experiment [4] can be described thus: Stat Signaling Pathway (AID 446).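 Also: ME-180 cervical cancer cells given 40 pM IL-6 alongside compound; SIE-controlled beta-lactamase reporter measured as 460/530 nm FRET emission ratio; % is scaled to controls: 0 for no effect and ±100 for the full control effect.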 The conditions noted are these: ME-180 (cervical carcinoma) SIE beta-lactamase reporter, IL-6 stimulated, 5 h; at 7.69 µM (top of the series) unless noted. The procedure, abridged: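 Overnight-plated ME-180 cells bearing a STAT Inducible Element beta-lactamase reporter; 5 h co-exposure to compound and 40 pM IL-6; values normalized to 300 pM IL-6 and 125 nM JAK inhibitor controls.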

Experiment [5] has as its target Glucocorticoid receptor (Homo sapiens) (UniProt P04150). The experiment can be described thus: GR-EFC Redistribution (AID 451; calls by dose curve; also: potency is read from the fitted curve at half-maximal effect). The following applies: CHO-K1 GR-EFC translocation, beta-gal luminescence, 2 h. The procedure, abridged: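 CHO-K1 cells stably expressing nuclear-localized β-gal enzyme acceptor and GR fused C-terminally to the enzyme donor fragment; ligand-driven nuclear translocation restores β-gal by complementation. Compounds titrated up to 46 uM final, 2 h at 37 °C; luminescence read.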

Experiment [6] has as its target Cytochrome P450 3A4 (Homo sapiens) (UniProt P08684). The experiment can be described thus: qHTS Assay for Activators of Cytochrome P450 3A4 (AID 885; active = well fitted curve in the direction sought with a large enough effect; an effect the other way counts as inactive or inconclusive; also: nearly all actives have a fitted effect of over 65% in size). The conditions noted are these: recombinant CYP3A4, Luciferin-PPXE luminescence, 60 min; series mostly up to 11.4 µM. The procedure, abridged: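 Using 20nM recombinant human CYP3A4 in potassium phosphate (200mM), substrate Luciferin-PPXE at 25uM, luminescent luciferin detection followed a 60-min RT NADPH reaction; data scaled to 57 uM ketoconazole.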
For orientation: qHTS replaces the single test concentration by a dilution series.

Experiment [7] addresses Mitogen-activated protein kinase 10 (Mus musculus) (UniProt Q61831). Put plainly: JNK3 AlphaScreen Assay (AID 530).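 Also: kinase came from lysate of stimulated human HepG2 cells; signal reports phosphorylation of biotinylated GST-cJun 1-79 at Ser73 with 10 µM ATP; % is scaled to controls: 0 for no effect and ±100 for the full control effect.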 The conditions noted are these: JNK3 lysate, c-Jun phosphorylation; series mostly up to 11.4 µM. The procedure, abridged:
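Biotinylated GST-cJun(1-79) served as substrate for JNK3 in HepG2 lysates stimulated with IL-1beta and TNF-alpha. ATP was 10 uM final, pH 7.6. Ser73 phosphorylation was quantified by AlphaScreen (680 nm excitation).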

The target of experiment [8] is 3',5'-cyclic-AMP phosphodiesterase 4B (Homo sapiens) (UniProt Q07343). The experiment can be described thus: qHTS Assay for Inhibitors of PDE-IV (AID 607; active = well fitted activation curve with a large enough effect in the main read-out, with a control signal flat, not every such curve was filed as active; also: % of control where 0% means no effect). The conditions noted are these: HEK293 ACTOne CNG channel cells, membrane potential fluorescence; series mostly up to 22.9 µM. The procedure, abridged:
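Live HEK293 cells with a modified cyclic nucleotide-gated (CNG) channel report intracellular cAMP via membrane-potential dye fluorescence (ex 535/em 590 nm). Endogenous PDE-IV was targeted. Compounds were tested at up to 22.9 uM final; RO 20-1724 100 uM served as control.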

Experiment [9] has as its target Cytochrome P450 2D6 (Homo sapiens) (UniProt P10635). Put plainly: qHTS Assay for Inhibitors and Substrates of Cytochrome P450 2D6 (AID 891; active = well fitted curve in the direction sought with a large enough effect; an effect the other way counts as inactive or inconclusive; also: potency is read from the fitted curve at half-maximal effect; nearly all actives have a fitted effect of over 60% in size). The following applies: recombinant CYP2D6, luciferin-ME EGE luminescence; series mostly up to 11.4 µM. The procedure, abridged: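 Luminescent read-out of luciferin formed by 5 nM human CYP2D6 demethylating 30 uM Luciferin-ME EGE (Km level) over 60 min at room temperature after NADPH regeneration addition. Data normalized to full inhibition by 1.43 uM quinidine.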

Experiment [10] has as its target Cytochrome P450 2C19 (Homo sapiens) (UniProt P33261). The experiment can be described thus: qHTS Assay for Inhibitors and Substrates of Cytochrome P450 2C19 (AID 899; active = well fitted curve in the direction sought with a large enough effect; an effect the other way counts as inactive or inconclusive; also: potency is read from the fitted curve at half-maximal effect; nearly all actives have a fitted effect of over 60% in size). The conditions noted are these: recombinant CYP2C19, luciferin-H EGE luminescence; series mostly up to 11.4 µM. The procedure, abridged: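 NADPH-dependent conversion of Luciferin-H EGE (10uM, at KM) by 5nM enzyme in 50mM KPO4, 60 min at 37C following 10 min compound preincubation. Stopped with luciferin detection buffer; luminescence read after 20 min.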

For experiment [11], the target named is Glucocorticoid receptor (Homo sapiens) (UniProt P04150). Put plainly: GR-GFP Redistribution (AID 450;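 active = compounds whose dose series gives a full or clear partial fitted curve of increased nuclear translocation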; also: potency is read from the fitted curve at half-maximal effect). The conditions noted are these: U2OS GR-GFP nuclear translocation, laser cytometry, 2 h.
Glucocorticoid receptor (Homo sapiens), sequence (P04150 whole entry, looked up, the tested form may be a part): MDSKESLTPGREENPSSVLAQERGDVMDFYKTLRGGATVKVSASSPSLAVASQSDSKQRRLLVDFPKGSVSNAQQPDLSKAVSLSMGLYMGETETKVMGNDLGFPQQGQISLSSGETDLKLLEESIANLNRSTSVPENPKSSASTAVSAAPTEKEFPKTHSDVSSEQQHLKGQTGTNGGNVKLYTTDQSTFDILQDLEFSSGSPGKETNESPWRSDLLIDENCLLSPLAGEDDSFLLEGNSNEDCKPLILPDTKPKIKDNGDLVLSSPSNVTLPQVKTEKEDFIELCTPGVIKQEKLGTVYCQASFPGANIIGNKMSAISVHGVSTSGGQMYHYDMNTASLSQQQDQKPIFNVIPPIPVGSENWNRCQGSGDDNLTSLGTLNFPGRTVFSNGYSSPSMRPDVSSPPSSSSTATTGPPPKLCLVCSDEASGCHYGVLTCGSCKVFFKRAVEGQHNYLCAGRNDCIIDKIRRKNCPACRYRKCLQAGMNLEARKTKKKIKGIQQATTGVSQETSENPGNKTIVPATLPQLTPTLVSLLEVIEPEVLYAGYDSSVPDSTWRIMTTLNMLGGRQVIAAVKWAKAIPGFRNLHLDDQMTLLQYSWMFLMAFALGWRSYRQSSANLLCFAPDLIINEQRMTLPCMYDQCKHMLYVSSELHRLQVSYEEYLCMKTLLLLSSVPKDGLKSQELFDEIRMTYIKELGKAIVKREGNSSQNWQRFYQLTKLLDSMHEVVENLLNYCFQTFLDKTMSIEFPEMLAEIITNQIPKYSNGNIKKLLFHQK

Structures are written as SMILES. A number with no mark means an inactive call. Inconclusive results are not listed. Activity calls are given as the source filed them. Unless noted, calls follow the shape of the dose curve; as a rule, active = well fitted curve in either direction with a large enough effect (not every such curve was filed as active); inconclusive = small, poorly fitted or top-dose-only effect, or another doubt; inactive = flat fitted curve, though single readings scatter. Where only a bound is given, the exact number is not on record here.

Lysosomal acid glucosylceramidase (Homo sapiens), sequence (P04062 whole entry, looked up): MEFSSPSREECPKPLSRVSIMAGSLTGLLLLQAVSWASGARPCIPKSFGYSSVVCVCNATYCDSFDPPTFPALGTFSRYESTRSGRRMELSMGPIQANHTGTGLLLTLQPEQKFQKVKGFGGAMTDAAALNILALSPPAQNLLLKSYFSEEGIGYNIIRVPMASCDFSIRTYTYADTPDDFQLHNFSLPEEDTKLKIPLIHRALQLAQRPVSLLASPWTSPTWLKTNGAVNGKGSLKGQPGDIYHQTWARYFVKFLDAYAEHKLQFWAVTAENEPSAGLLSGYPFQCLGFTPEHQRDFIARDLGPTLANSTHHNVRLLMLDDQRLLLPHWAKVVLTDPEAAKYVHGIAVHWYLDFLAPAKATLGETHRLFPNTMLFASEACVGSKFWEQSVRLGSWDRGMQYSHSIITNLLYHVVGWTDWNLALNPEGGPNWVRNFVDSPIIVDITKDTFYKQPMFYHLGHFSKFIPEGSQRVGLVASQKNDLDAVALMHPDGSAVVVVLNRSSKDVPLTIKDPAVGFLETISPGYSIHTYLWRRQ
3',5'-cyclic-AMP phosphodiesterase 4B (Homo sapiens), sequence (Q07343 whole entry, looked up): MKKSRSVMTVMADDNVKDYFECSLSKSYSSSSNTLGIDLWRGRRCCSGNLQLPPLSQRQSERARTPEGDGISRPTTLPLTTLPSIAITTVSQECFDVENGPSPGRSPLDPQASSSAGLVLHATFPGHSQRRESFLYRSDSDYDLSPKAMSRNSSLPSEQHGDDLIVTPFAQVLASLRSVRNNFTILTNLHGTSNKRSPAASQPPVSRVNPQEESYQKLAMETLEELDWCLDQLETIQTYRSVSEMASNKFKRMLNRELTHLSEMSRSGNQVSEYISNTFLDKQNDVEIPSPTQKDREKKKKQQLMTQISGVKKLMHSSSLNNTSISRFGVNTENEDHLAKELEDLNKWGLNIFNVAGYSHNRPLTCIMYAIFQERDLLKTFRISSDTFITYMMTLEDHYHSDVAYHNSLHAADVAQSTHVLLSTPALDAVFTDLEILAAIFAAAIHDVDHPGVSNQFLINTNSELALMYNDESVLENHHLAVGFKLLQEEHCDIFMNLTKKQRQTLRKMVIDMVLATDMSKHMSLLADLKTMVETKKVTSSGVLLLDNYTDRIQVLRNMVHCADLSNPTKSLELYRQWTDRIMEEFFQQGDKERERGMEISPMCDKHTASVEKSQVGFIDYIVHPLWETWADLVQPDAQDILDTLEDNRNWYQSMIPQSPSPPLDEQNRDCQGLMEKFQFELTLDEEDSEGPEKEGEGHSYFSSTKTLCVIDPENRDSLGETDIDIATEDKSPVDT
Cytochrome P450 2D6 (Homo sapiens), sequence (P10635 whole entry, looked up): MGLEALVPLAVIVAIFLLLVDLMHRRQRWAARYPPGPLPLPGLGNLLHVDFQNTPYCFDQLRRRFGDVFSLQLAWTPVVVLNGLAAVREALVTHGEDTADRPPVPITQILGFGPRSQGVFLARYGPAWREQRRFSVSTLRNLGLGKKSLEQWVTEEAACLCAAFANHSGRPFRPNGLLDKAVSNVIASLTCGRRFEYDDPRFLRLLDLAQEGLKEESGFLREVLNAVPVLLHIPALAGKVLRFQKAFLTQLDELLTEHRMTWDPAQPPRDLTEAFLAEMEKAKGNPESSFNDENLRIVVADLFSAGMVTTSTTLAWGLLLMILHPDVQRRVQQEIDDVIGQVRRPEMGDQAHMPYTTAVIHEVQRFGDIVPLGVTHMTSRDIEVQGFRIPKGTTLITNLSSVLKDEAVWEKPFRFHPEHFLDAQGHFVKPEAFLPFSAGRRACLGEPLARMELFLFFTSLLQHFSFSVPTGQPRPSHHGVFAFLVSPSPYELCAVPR
Cytochrome P450 2C19 (Homo sapiens), sequence (P33261 whole entry, looked up): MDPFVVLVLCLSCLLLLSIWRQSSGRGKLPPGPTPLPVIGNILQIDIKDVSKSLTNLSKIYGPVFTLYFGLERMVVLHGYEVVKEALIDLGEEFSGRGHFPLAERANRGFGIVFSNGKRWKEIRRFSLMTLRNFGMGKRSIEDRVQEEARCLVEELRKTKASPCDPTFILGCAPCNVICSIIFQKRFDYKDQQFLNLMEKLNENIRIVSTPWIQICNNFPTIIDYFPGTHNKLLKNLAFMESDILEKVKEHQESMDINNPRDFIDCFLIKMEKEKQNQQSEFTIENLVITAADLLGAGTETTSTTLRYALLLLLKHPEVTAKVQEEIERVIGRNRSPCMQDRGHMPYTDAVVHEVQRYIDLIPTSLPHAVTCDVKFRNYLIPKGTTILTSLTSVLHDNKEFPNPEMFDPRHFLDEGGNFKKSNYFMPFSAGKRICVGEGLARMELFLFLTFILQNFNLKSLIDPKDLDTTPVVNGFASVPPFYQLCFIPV
Cytochrome P450 3A4 (Homo sapiens), sequence (P08684 whole entry, looked up): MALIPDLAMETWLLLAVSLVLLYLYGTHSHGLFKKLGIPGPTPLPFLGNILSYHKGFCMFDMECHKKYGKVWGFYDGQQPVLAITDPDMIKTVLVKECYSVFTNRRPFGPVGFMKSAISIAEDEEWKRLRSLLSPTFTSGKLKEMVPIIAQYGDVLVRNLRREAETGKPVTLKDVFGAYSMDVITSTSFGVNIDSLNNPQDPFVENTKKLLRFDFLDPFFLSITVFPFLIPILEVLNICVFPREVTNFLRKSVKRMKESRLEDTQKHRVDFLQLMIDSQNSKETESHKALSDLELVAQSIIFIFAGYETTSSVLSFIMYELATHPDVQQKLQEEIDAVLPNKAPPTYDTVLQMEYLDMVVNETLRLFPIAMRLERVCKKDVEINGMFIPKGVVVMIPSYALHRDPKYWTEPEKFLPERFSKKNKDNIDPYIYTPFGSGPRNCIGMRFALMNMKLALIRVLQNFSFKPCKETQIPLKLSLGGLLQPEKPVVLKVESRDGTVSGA

For `COc1ccc(C(=O)N2CCC[C@@]3(CCN(c4ccccc4)C3)C2)cc1`, the Potency was more than 11.4 µM in [1] and more than 46 µM in experiment [5]. Also, the activity change, negative = inhibition in [2] was -5.32%; in experiment [3] it was -9.66%. In addition, the activity, negative = inhibition in experiment [4] is -1.29%. Further, in experiment [6], the Potency result is “inactive”.
Turning to `CN1CCC[C@@H]1c1cccnc1.O=C(O)c1ccccc1O.O=C([OH2+])c1ccccc1O.O=C([OH2+])c1ccccc1O.O=C([OH2+])c1ccccc1O.[Cu]`, the Potency in [1] is more than 11.4 µM. The activity change, negative = inhibition in experiment [2] is 0.0867%; in [3] it was -1.52%. Also, the activity, negative = inhibition in [4] is 12.5%. Besides, the Potency entry in experiment [7] and in experiment [8] was “inactive” each time.
`CC(C)(C)c1ccc(O)c(CN(Cc2cc(C(C)(C)C)ccc2O)C2CCCCC2)c1`: the Potency is more than 11.4 µM in [1], more than 9.22 µM in [5], 0.501 µM (active) in [9] and 1.58 µM (active) in [10]. Moreover, the activity change, negative = inhibition was 5.42% in experiment [2] and -3.2% in experiment [3]. Moreover, the activity, negative = inhibition in experiment [4] is 6.32%. Further, the Potency result in experiment [7] and in experiment [8] was “inactive” each time.
For the molecule `CN1CCC[C@@H]1c1cccnc1.O=C(O)c1ccccc1O.O=C([OH2+])c1ccccc1O.O=C([OH2+])c1ccccc1O.[Mn]`, in experiment [1], the Potency was more than 11.4 µM. Moreover, the activity change, negative = inhibition is 10.8% in experiment [2] and -9.45% in experiment [3]. Moreover, in [4], the activity, negative = inhibition is 17.5%. Besides, the Potency result in [7] and in experiment [8] was “inactive” each time.
For the molecule `O=c1oc2ccccc2c(O)c1/C=N/c1nc(-c2ccc(O)c(O)c2)cs1`, the values for the Potency in [1] and in experiment [5] were more than 11.4 µM and more than 9.22 µM, respectively. The activity change, negative = inhibition in experiment [2] was -3.14%; in [3], 27.7%. In addition, in experiment [4], the activity, negative = inhibition is -11.7%. Further, the Potency result in experiment [7] and in [8] was “inactive” each time.
Consider `Cc1nn(-c2ccc(S(=O)(=O)O)cc2)c(O)c1N=Nc1ccc(-c2ccc(N=Nc3ccc4c(S(=O)(=O)O)cc(S(=O)(=O)O)c(N)c4c3O)c(O)c2)cc1O.[Cu].[Cu]`, for which the Potency in [1] was more than 11.4 µM; in experiment [11] it was more than 46 µM; in [5], more than 9.22 µM. Further, the activity change, negative = inhibition in experiment [2] is 8.16%; in experiment [3], 6.08%. Moreover, the Potency entry in [7] and in experiment [8] was “inactive” each time.
As for `NC(=O)SCC(=O)Nc1ccc2ncccc2c1`, the Potency in [1] was more than 11.4 µM; in experiment [11], more than 46 µM; in experiment [5] it was more than 9.22 µM. The activity change, negative = inhibition in experiment [2] was 1.01%; in [3], 12.1%. The Potency entry in experiment [7] and in experiment [8] was “inactive” in each case.
On to `O=C(O)CC(CC(=O)O)C(=O)O`, for which the Potency in [1] is more than 11.4 µM; in experiment [11], more than 46 µM. The activity change, negative = inhibition in experiment [2] is -1.11%; in experiment [3], 8.83%. Also, the activity, negative = inhibition in experiment [4] is 7.1%. Also, the Potency entry in [7] and in experiment [8] was “inactive” each time.
Consider `C[C@@H]1CCCC(CC(=O)O)(CC(=O)O)C1`, for which the Potency in experiment [1] was more than 11.4 µM; in experiment [11], more than 46 µM. The activity change, negative = inhibition is -2.04% in experiment [2] and -0.409% in experiment [3]. Also, the activity, negative = inhibition in [4] is 6.41%. The Potency result in experiment [7] and in experiment [8] was “inactive” in each case.
Turning to `O=C(O)[C@@H](O)[C@H](O)C(=O)O`, the Potency in [1] was more than 11.4 µM; in experiment [11], more than 46 µM; in experiment [5], more than 9.22 µM. Besides, the activity change, negative = inhibition in experiment [2] is -6.26%; in [3], 14.9%. Further, the Potency result in experiment [7] and in [8] was “inactive” throughout.
As for `CC(C)(CN)SCc1ccccc1`, the values for the Potency in [1], in experiment [11] and in experiment [5] were more than 11.4 µM, more than 46 µM and more than 9.22 µM, respectively. The activity change, negative = inhibition in experiment [2] is 5.51%; in experiment [3], -0.0753%. Moreover, the Potency entry in experiment [7] and in experiment [8] was “inactive” throughout.
On to `O=C(O)CN(CCN(CC(=O)O)CC(=O)O)CC(=O)O.[Cu]`, for which the Potency in experiment [1] is more than 11.4 µM. Besides, the activity change, negative = inhibition was -4.33% in experiment [2] and 0.389% in experiment [3]. Moreover, in experiment [4], the activity, negative = inhibition was 6.67%. The Potency result in experiment [7] and in experiment [8] was “inactive” throughout.
As to `COc1ccc(-n2c(=O)c(-c3cccs3)nc3cnc(Oc4ccccc4)nc32)cc1`, the Potency is more than 11.4 µM in [1], more than 9.22 µM in experiment [11] and more than 46 µM in experiment [5]. The activity change, negative = inhibition in experiment [2] was -6.68%; in [3], -26.9%. The Potency result in experiment [7] and in experiment [8] was “inactive” each time.
With `CC(C)c1ccc2c(c1)CC[C@H]1[C@@](C)(CN)CCC[C@@]21C`, the Potency in experiment [1] was more than 11.4 µM; in experiment [9], 1.26 µM (active). Further, the activity change, negative = inhibition in experiment [2] was 6.87%; in experiment [3], 30%. For the same molecule, the activity, negative = inhibition in [4] was 11.3%. The Potency result in [7] and in experiment [8] was “inactive” throughout.
For `CCN(CC)CCN1C(=O)c2cccc3cc(N)cc(c23)C1=O`, the figures for the Potency in experiment [1], in experiment [11] and in experiment [5] were more than 11.4 µM, more than 46 µM and more than 9.22 µM, respectively. Besides, the activity change, negative = inhibition is 25.3% in experiment [2] and -6.74% in experiment [3]. The Potency result in experiment [7] and in experiment [8] was “inactive” in each case.
